Data taken from PubChem BioAssay (EPA / NIEHS).
Activity calls are given as the source filed them. Rule for the calls: active = hit-call score of the fitted dose curve at least 0.9, where 1 is the maximum; inactive = score below 0.9.

Test: ATG_AP_2_CIS: Attagene CIS-FACTORIAL HepG2 Assay for human Activator Protein 2 (AP-2) (AID 2282932)
Details: HepG2 AP-2 cis-reporter, Attagene transcription factor profiling; actives raise or lower the signal
How it was run: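 Endogenous transcription factor activity is reported through transfected multiplex reporter constructs in HepG2, after 24 h of compound exposure. Transcripts were quantified by RT-PCR and capillary electrophoresis of fluorescent fragments. Bidirectional fit against DMSO.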

SMILES | outcome
Nc1ccc(-c2ccc(N)c(N)c2)cc1N | inactive
CCOP(O)OCC | inactive
C#CC1(O)CCCCC1 | inactive
O=c1[nH]c(Cl)c(Cl)cc1Cl | inactive
CCC(C)c1cc(C(C)(C)C)cc(-n2nc3ccccc3n2)c1O (centres undefined) | inactive
[CH3][Sn]([Cl])([Cl])[Cl] | inactive
Nc1c(Cl)c(Cl)c(Cl)c(Cl)c1Cl | inactive
COC(=O)c1ccccc1S(=O)(=O)NC(=O)Nc1nc(C)cc(C)n1 | inactive
Nc1ccccc1C(=O)OCCc1ccccc1 | inactive
N#Cc1cccc(C#N)c1 | inactive
O=C(O)CCCc1ccc(N(CCCl)CCCl)cc1 | inactive
Nc1cc(Cl)cc(Cl)c1 | inactive
COc1ncc(F)c2nc(S(=O)(=O)Nc3c(F)cccc3F)nn12 | inactive
COC(C)(C)CCC[C@H](C)C/C=C/C(C)=C/C(=O)OC(C)C | inactive
[CH3][Sn]([CH3])([Cl])[Cl] | inactive
BrCBr | inactive
CCc1cccc(C)c1N(C(=O)CCl)[C@@H](C)COC | inactive
O=P1(NCCCl)OCCCN1CCCl (centres undefined) | inactive
CC(Cc1ccc(C(C)(C)C)cc1)CN1C[C@@H](C)O[C@@H](C)C1 (some centres undefined) | inactive
O=C(O)c1cc[c]([Hg][Cl])cc1 | inactive

SMILES | outcome
C[N+](C)(C)CC(=O)O | inactive
O=S(=O)(c1ccccc1)c1ccccc1 | inactive
Clc1ccc(-c2ccccc2)cc1 | inactive
CN(C)C(=O)C(c1ccccc1)c1ccccc1 | inactive
C=CCc1ccc(OC(=O)Cc2ccccc2)c(OC)c1 | inactive
O=P(O)(Oc1ccccc1)Oc1ccccc1 | inactive
CC1CCCC1.[C-]#[O+].[C-]#[O+].[C-]#[O+].[Mn] | inactive
O=C(O)COc1ccccc1 | inactive
[Cl][Sb]([Cl])[Cl] | inactive
CCC(=O)c1ccc(Cl)cc1 | inactive
Cc1ccc(N(SC(F)(Cl)Cl)S(=O)(=O)N(C)C)cc1 | inactive
CC1(C)CC(=O)CC(C)(C)N1[O] | inactive
SCc1ccco1 | inactive
O=CNC(N1CCN(C(NC=O)C(Cl)(Cl)Cl)CC1)C(Cl)(Cl)Cl (centres undefined) | inactive
Oc1cc(Cl)ccc1Cl | inactive
O=[N+]([O-])c1cc(C(F)(F)F)c(Cl)c([N+](=O)[O-])c1Cl | inactive
C[C@]12CCC(=O)C(O)=C1CC[C@@H]1[C@@H]2CC[C@]2(C)C(=O)CC[C@@H]12 | inactive
CSc1nc(N=[N+]=[N-])nc(NC(C)C)n1 | inactive
O=[N+]([O-])O.O=[N+]([O-])O.[Cd] | inactive
